Records with an inconclusive call do not appear. Calls of active or inactive are those of the source. Unless noted, calls come from the whole dose curve; as a rule, active = well fitted curve in the direction sought with a large enough effect in the repeat runs; inconclusive = weak or mixed curves; inactive = no such curve, though single readings can be large; an effect the other way counts as inactive or inconclusive.
Legend:
[1] = qHTS assay for small molecules that induce genotoxicity in human embryonic kidney cells expressing luciferase-tagged ATAD5 (AID 651632); note: nearly all actives have a fitted effect of over 15% in size
Method in brief: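 DMSO vehicle served as the control. HEK293T reporter cells, 16 hr at 37C, then 30 min Amplite at room temperature; ATAD5 induction is measured as luciferase activity.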

[2] = qHTS assay for small molecule disruptors of the mitochondrial membrane potential - cell viability (AID 720634; calls by dose curve;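 note: human HepG2 liver cancer cells; nearly all actives have a fitted effect of over 20% in size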)
Method in brief: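 Viability of HepG2 cells is scored from ATP content by luminescence; cells are exposed to compound for 1 hr at 37 C and 5% CO2, then dosed with m-MPI dye before the CellTiter-Glo reagent.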

[3] = qHTS assay for small molecule disruptors of the mitochondrial membrane potential (AID 720635); note: potency is the fitted concentration of half-maximal effect
Method in brief: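 HepG2 cells (2,000/well) attached overnight at 37C, then took compound for 1 hr at 37C, 5% CO2. Mito-MPS dye was added for 30 min; fluorescence was read at 490/535 nm (monomers) and 540/590 nm (aggregates).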

[4] = qHTS assay to test for compound auto fluorescence at 535 nm (green) in HepG2 cells (AID 720675)
[5] = qHTS assay to test for compound auto fluorescence at 460 nm (blue) in HEK293 cells (AID 720678); note: potency is the fitted concentration of half-maximal effect
Method in brief: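 Auto fluorescence in the blue band was quantified as triamterene equivalency. HEK293 cells were seeded at 2,000/well, dosed after a 4-5 hr attachment, and kept overnight at 37C before the 405/460 nm reading.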

[6] = qHTS assay to test for compound auto fluorescence at 590 nm (red) in HEK293 cells (AID 720679)
Method in brief: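 Autofluorescence equivalency to Rose Bengal sodium, 540/590nm, in HEK293 cells exposed overnight to 23 nL compound per well.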

[7] = qHTS assay to test for compound auto fluorescence at 460 nm (blue) in HEK293 cell free culture (AID 720681); note: potency is the fitted concentration of half-maximal effect
Method in brief: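 Test compounds were pinned into cell-free culture medium (DMEM with 10% FBS) and fluorescence was read directly at Ex/Em 405/460 nm. Signals were expressed as fluorescence equivalents of triamterene, with DMSO vehicle as control.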

[8] = qHTS assay to test for compound auto fluorescence at 535 nm (green) in HEK293 cell free culture (AID 720682)
Method in brief: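 Read-out: 485/535 nm fluorescence intensity, calibrated against fluorescein. Medium only (DMEM + 10% FBS, no cells); test compound or DMSO vehicle added by pintool before plate reading.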

[9] = qHTS assay to test for compound auto fluorescence at 590 nm (red) in HepG2 cell free culture (AID 720684)
Method in brief: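 Readout: intrinsic compound fluorescence at 590 nm emission after 540 nm excitation, scaled to Rose Bengal sodium. Matrix was cell-free MEM with 10% FBS; DMSO vehicle wells served as control.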

[10] = qHTS assay to test for compound auto fluorescence at 460 nm (blue) in HepG2 cell free culture (AID 720685); note: potency is the fitted concentration of half-maximal effect
Method in brief: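 Cell-free plates of MEM plus 10% FBS received 23 nL compound or DMSO vehicle; blue-channel (405/460 nm) intensity scored against triamterene as reference fluorophore.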

[11] = qHTS assay to test for compound auto fluorescence at 460 nm (blue) in HepG2 cells (AID 720687); note: potency is the fitted concentration of half-maximal effect
Method in brief: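 Cells (2,000/well in MEM with 10% FBS) attached overnight at 37 C, then were exposed to compound or DMSO for 1 hr at 37 C, 5% CO2. Fluorescence read at Ex/Em 405/460 nm, expressed as triamterene-equivalent signal.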

[12] = qHTS assay to test for compound auto fluorescence at 535 nm (green) in HEK293 cells (AID 720680)
[13] = qHTS assay to test for compound auto fluorescence at 590 nm (red) in HEK293 cell free culture (AID 720683)
Method in brief: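 Tox21 10K library compounds were pinned into cell-free DMEM with 10% FBS and fluorescence was read at excitation 540 nm. Activity is expressed as Rose Bengal sodium equivalency.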

[14] = target: Glucocorticoid receptor (Homo sapiens) (UniProt P04150); experiment: qHTS assay to identify small molecule agonists of the glucocorticoid receptor (GR) signaling pathway (AID 720691; active = well fitted activation curve with a large enough effect in the signal ratio in the repeat runs, not every such curve was filed as active; the % refers to the signal ratio); conditions: GR-bla HeLa, beta-lactamase reporter ratio, 18 h; activation: at 62.4 µM (top of the series)
Method in brief: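 Compounds in DMSO, alongside positive controls, were added to GR-bla HeLa reporter cells and incubated 18 h at 37 C; GRE-driven beta-lactamase was detected by fluorescence after 2 h with FRET substrate at room temperature.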

[15] = target: Glucocorticoid receptor (Homo sapiens) (UniProt P04150); experiment: qHTS assay to identify small molecule antagonists of the glucocorticoid receptor (GR) signaling pathway (AID 720692; active = well fitted inhibition curve with a large enough effect in the signal ratio in the repeat runs, not every such curve was filed as active; the % refers to the signal ratio)
Method in brief: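 In a 1536-well cell format, compounds were added 4 h after seeding GR-bla HeLa cells, together with dexamethasone at 5 nM final; reporter activity was measured by FRET-substrate fluorescence following 18 h at 37 C.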

[16] = qHTS assay for small molecule agonists of the p53 signaling pathway - cell viability (AID 651633; calls by dose curve;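 note: p53RE-bla HCT reporter cells with a stable beta-lactamase p53 reporter; nearly all actives have a fitted effect of over 30% in size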)
Method in brief: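 p53RE-bla cells, seeded at 4,000 per well and rested 5 h at 37 C/5% CO2, received compounds in DMSO for 16 h at 37 C. CellTiter-Glo was then added, and luminescence was read after 30 min at room temperature to gauge cytotoxicity.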

[17] = qHTS assay to test for compound auto fluorescence at 590 nm (red) in HepG2 cells (AID 720674)
Method in brief: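 Rose Bengal sodium served as the red fluorophore standard. HepG2 monolayers (overnight attachment, MEM with 10% FBS) were exposed to test compounds for 1 hr at 37 C and read at Ex 540/Em 590 nm.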

[18] = qHTS assay to test for compound auto fluorescence at 535 nm (green) in HepG2 cell free culture (AID 720686)
[19] = qHTS assay for small molecules that induce genotoxicity in human embryonic kidney cells expressing luciferase-tagged ATAD5 - cell viability (AID 651634; calls by dose curve; note: nearly all actives have a fitted effect of over 25% in size)
Method in brief: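 Here HEK293T cells with the ATAD5 luciferase reporter are incubated with test compounds for 15.5 hr, and cytotoxicity is then gauged by measuring protease activity in live cells using fluorescence.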

Measured: Potency
Tags give direction and shape of the fitted curve or compound fluorescence and quenching.

Sequence of Glucocorticoid receptor (Homo sapiens) (P04150 whole entry, looked up): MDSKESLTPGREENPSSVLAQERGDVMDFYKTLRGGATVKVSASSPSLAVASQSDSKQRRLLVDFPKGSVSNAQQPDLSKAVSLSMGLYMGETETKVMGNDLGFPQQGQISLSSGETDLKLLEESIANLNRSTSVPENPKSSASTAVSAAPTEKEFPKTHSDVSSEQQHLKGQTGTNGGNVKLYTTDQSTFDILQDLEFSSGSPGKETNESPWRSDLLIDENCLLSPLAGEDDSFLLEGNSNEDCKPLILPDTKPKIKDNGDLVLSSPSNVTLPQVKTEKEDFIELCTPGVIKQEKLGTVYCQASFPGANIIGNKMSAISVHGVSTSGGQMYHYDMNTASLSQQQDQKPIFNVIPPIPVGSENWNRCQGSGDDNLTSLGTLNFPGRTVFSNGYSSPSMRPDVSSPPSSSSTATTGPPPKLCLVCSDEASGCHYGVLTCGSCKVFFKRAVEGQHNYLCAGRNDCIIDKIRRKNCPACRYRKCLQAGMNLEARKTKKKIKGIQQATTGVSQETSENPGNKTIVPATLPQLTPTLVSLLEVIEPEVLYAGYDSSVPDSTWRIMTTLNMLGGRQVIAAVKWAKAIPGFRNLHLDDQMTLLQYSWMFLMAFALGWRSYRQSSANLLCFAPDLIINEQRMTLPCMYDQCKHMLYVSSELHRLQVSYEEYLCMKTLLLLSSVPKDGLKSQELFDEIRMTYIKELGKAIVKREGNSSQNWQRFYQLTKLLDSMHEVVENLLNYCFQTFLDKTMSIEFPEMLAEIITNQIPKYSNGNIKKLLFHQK

CCCN
inactive: [1] | [2] | [3] | [4] | [5] | [6] | [7] | [8] | [9] | [10] | [11]

Oc1cc(Cl)cc(Cl)c1
inactive: [1] | [4] | [5] | [6] | [12] | [7] | [8] | [13] | [9] | [11] | [14] | [15]

S=C=NCCc1ccccc1
inactive: [16] | [2] | [17] | [4] | [5] | [6] | [12] | [7] | [8] | [9] | [18] | [11] | [14]

Cc1cnc2c(C(=O)O)c(Cl)ccc2c1
inactive: [1] | [2] | [17] | [4] | [5] | [6] | [12] | [7] | [8] | [13] | [9] | [10] | [18] | [11] | [14] | [15]

CCCCn1cc[n+](C)c1 (tested in a mixture with another compound)
inactive: [19] | [2] | [17] | [4] | [5] | [6] | [12] | [7] | [8] | [13] | [9] | [18] | [11]

CSSC
inactive: [16] | [17] | [4] | [5] | [6] | [12] | [7] | [13] | [9] | [10] | [11]

CCCCn1cc[n+](C)c1.[Cl][Fe-]([Cl])([Cl])[Cl]
inactive: [2] | [3] | [17] | [4] | [5] | [6] | [12] | [7] | [8] | [13] | [9] | [11]

[Cl-].[Cl-].[Sn+2]
inactive: [19] | [17] | [4] | [5] | [6] | [12] | [7] | [8] | [13] | [9] | [10] | [18] | [11]

NC1CCC(CC2CCC(N)CC2)CC1 (stereo not drawn)
inactive: [1] | [2] | [3] | [4] | [5] | [6] | [12] | [7] | [8] | [9] | [10] | [18] | [11] | [14] | [15]

CC(=O)[O-].CC(=O)[O-].[Co+2]
inactive: [16] | [19] | [17] | [4] | [5] | [6] | [12] | [7] | [8] | [13] | [9] | [10] | [18] | [11]

CO/N=C(/C1=NOCCO1)c1ccccc1Oc1ncnc(Oc2ccccc2Cl)c1F
inactive: [1] | [17] | [4] | [5] | [6] | [12] | [7] | [8] | [9] | [10] | [11] | [14] | [15]
active: [3] 54400 nM

O.O.O.O=C([O-])[C@H]([O-])[C@@H]([O-])C(=O)[O-].O=C([O-])[C@H]([O-])[C@@H]([O-])C(=O)[O-].[K+].[K+].[Sb+3].[Sb+3]
inactive: [19] | [2] | [17] | [4] | [5] | [6] | [12] | [7] | [8] | [9] | [10] | [11]

N#Cc1c2ccccc2cc2ccccc12
active: [3] 1720 nM | [5] 1260 nM [fluorescent] | [7] 2510 nM | [10] 2510 nM [fluorescent] | [11] 2820 nM [fluorescent]
inactive: [19] | [17] | [4] | [6] | [8] | [13] | [9] | [18]

N#CSCc1ccccc1
inactive: [16] | [2] | [17] | [4] | [5] | [6] | [7] | [8] | [13] | [9] | [18] | [11] | [14]

CC(=O)[O-].CC(=O)[O-].CC(=O)[O-].[Cr+3]
inactive: [19] | [17] | [4] | [5] | [6] | [12] | [7] | [8] | [13] | [9] | [10] | [18] | [11]

O=C(N[C@H]1N=C(c2ccccc2F)c2cccc3c2N(CC3)C1=O)c1cc2ccccc2[nH]1
inactive: [1] | [2] | [17] | [4] | [5] | [6] | [12] | [7] | [13] | [9] | [10] | [18] | [11]

O=[N+]([O-])c1ccc(CCl)cc1
inactive: [19] | [2] | [3] | [17] | [4] | [5] | [6] | [12] | [7] | [8] | [9] | [10] | [11] | [14] | [15]
